# Screening data: PubChem, The Scripps Research Institute Molecular Screening Center
# This is a sample that favours compounds with a hit; in the whole collection about 2.5% have one here.
# LEDGF integ inh – blocks HIV-1 LEDGF/p75-dependent DNA integration. TR-FRET IN-LEDGF/p75 DNA integration, Eu/Cy5. inhibition, % at 3.7 µM. 370,000 compounds, 0.64% hits. AID 743269;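 active = inhibition above the screen-wide mean plus 3 SD, cut at about 13% in these data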;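 note: signal is the Cy5 over europium emission ratio at 671 and 618 nm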
# UHRF1 binding – UHRF1 methyl-DNA binding inhibition; inhibition, % at 4.4 µM; UHRF1 binding to methylated oligo, TR-FRET; 370,000 compounds, 0.75% hits; Q96T88;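 note: UHRF1 SRA domain binding a hemimethylated CpG hairpin DNA probe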
# PRMT1 inh – PRMT1 (human) inhibition, primary screen | Q99873 | recombinant PRMT1, activity-based probe fluorescence polarization | inhibition, % at 2.79 µM | 370,000 compounds, 1.3% hits | AID 652257;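 active = inhibition above about 21% made by adding two undisclosed values, limit read from the data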
# Target sequence (Q99873 whole entry, looked up): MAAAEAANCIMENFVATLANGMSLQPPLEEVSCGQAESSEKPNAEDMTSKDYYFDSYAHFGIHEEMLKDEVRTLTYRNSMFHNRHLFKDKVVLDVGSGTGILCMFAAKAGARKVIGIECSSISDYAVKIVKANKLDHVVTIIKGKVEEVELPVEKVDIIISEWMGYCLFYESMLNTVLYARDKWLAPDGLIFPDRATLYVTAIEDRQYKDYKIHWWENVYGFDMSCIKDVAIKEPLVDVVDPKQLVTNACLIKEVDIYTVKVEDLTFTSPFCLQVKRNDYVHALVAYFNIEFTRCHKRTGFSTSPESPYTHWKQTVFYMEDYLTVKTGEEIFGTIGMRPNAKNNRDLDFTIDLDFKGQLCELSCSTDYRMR
# MBD2 DNA inh – MBD2-methylated oligo binding inhibition. 370,000 compounds, 0.31% hits. Q9UBB5. AID 686964. TR-FRET, MBD2 binding to methylated oligonucleotide. inhibition, % at 4.4 µM; in the data active = inhibition above about 13%
# UHRF1 ctr MBD2 – counter-screen for MBD2 inhibitors: human UHRF1 methylated DNA binding inhibitors; inhibition, % at 4.4 µM; 1,000 compounds, 25% hits; shares compounds with MBD2 DNA inh; UHRF1 binding to methylated oligonucleotide, TR-FRET;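 note: UHRF1 SRA domain binding a labeled hemimethylated CpG hairpin DNA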
# MBD2 DBD conf – confirmation of human MBD2-DBD methylated oligonucleotide binding inhibitors; shares compounds with MBD2 DNA inh; TR-FRET MBD2-DBD binding to methylated oligonucleotide; inhibition, % at 4.4 µM; 1,000 compounds, 26% hits; AID 720531; in the data active = inhibition above about 14%
# Hits are given with their value; 0 = inactive; - = no result shown. Cut-off read from the data, not from the text of the source, unless noted: active = inhibition above about 21%; inactive = the rest.
SMILES,LEDGF integ inh,UHRF1 binding,PRMT1 inh,MBD2 DNA inh,UHRF1 ctr MBD2,MBD2 DBD conf
COc1cc2nc(NCCCN3CCN(C)CC3)n3nc(-c4ccccc4)nc3c2cc1OC,0,49.5,0,47.8,41.0,42.5
COc1cc2cc(C(=O)N(C)C3CCS(=O)(=O)C3)[nH]c2cc1OC (configuration not stated),0,0,0,15,0,0
Cc1cc(O)c2c(c1)C(=O)c1cccc(O)c1C2=O,0,0,0,0,-,-
O=C(Cn1nc(-c2ccccc2)c2ccccc2c1=O)Nc1ccc(F)cc1,0,0,0,0,-,-
CCN(C(=O)COC(=O)/C=C/c1cccc(Br)c1)C1CCS(=O)(=O)C1 (configuration not stated),0,28,0,16,0,0
COc1ccc(CCNC2CC(=O)N(C)C2=O)cc1OC (configuration not stated),0,0,0,0,-,-
COc1cc(C2NC(=S)NC3=C2CCc2ccccc23)cc(OC)c1OC (configuration not stated),0,0,0,0,-,-
Cc1ccccc1NC(=O)Cc1nc(COC(=O)CC(C)c2ccccc2)cs1 (configuration not stated),0,0,0,19.5,0,0
CCc1ccc(/C=C2/C(=O)N(C)C(=S)N2CC(=O)OC)s1,0,0,0,0,-,-
COC(=O)c1ccc(C(=O)OC)c(NC(=S)N2CCCC(CO)C2)c1 (configuration not stated),0,0,0,24,0,0
CCCc1nc2ccc(C(=O)OC)cn2c1Cc1cccc(F)c1,0,25.8,0,17.4,0,0
CCc1ccccc1Nc1nc(N)nc(COC(=O)c2c(C)noc2C)n1,0,23,0,14,0,0
CCNC(=O)CCc1nc(-c2ccc(C(C)C)cc2)no1,0,0,0,0,-,-
COc1cccc(CC(=O)Nc2ccc(S(=O)(=O)N3CCCCC3)cc2)c1,0,0,0,13.3,0,0
O=C(CCSc1ccccc1)NC1CCCCCC1,0,0,0,0,-,-
O=c1[nH]c(CN2CCc3ccccc3C2)nc2ccccc12,0,0,0,0,-,-
CCOc1ccc(CCN2C(=O)C(=O)N([C@@H](CC(C)C)CN3CCC[C@H]3CN3C(=O)C(=O)NC[C@@H]3CC(C)C)C[C@@H]2Cc2ccc(O)cc2)cc1,0,22,0,16,0,0
CC(Sc1nnc(CN2CCCC2)n1Cc1ccccc1)C(=O)Nc1ccccc1 (configuration not stated),0,0,0,34,0,0
CCOC(=O)C1=C(COC(=O)c2cc(S(=O)(=O)N(C)C)ccc2C)NC(=O)NC1C (configuration not stated),0,0,0,0,-,-
CCOc1ccc(C(=O)N2CCN(CC(=O)N3CCCC3)CC2)cc1OCC,0,22,0,16,0,0
COc1ccc(NC(=O)/C(=C\c2ccco2)NC(=O)c2ccco2)cc1,0,0,0,0,-,-
CCN1CCc2c(sc(NC(=S)NC(=O)c3ccc(Cl)cc3)c2C(N)=O)C1,0,0,0,0,-,-
Cc1cc(N2CCN(C(=O)c3ccco3)CC2)c2ccccc2n1,0,0,0,0,-,-
O=C(N/N=C/C=C/c1ccccc1)c1cc(C2CC2)[nH]n1,0,0,0,20.6,0,0
O=C(N=C1SC2CS(=O)(=O)CC2N1CCc1ccccc1)C1CCCCC1 (configuration not stated),0,0,0,86,0,0
SMILES,LEDGF integ inh,UHRF1 binding,PRMT1 inh,MBD2 DNA inh,UHRF1 ctr MBD2,MBD2 DBD conf
CCCS(=O)(=O)NC(=O)C1(C)CCN(C(=O)c2c(C)noc2C)C1 (configuration not stated),0,0,0,0,-,-
C=Cc1c(C)c2cc3[nH]c(cc4nc(cc5nc(cc1[nH]2)C(C)=C5CCC(=O)O)C(CCC(=O)O)=C4C)c(C)c3C=C,85,75,27,47,97,67
CC(C)(C)n1nnnc1C(c1ccc(C(F)(F)F)cc1)N(Cc1ccc(F)cc1)Cc1ccco1 (configuration not stated),0,0,0,18,0,0
CN(C)/C=C1\N=C(c2ccc(Cl)cc2Cl)OC1=O,0,0,0,16,0,0
CN=C1SC(CC(=O)NCCc2ccc(OC)c(OC)c2)C(=O)N1C (configuration not stated),0,0,0,0,-,-
O=C(Cn1cnc2scc(-c3cccc([N+](=O)[O-])c3)c2c1=O)NCc1ccco1,0,0,0,23.8,23.3,17.1
Cc1ccc(OCc2n[nH]c(=S)n2-c2ccc(Cl)cc2)cc1,0,0,0,0,-,-
